Rows were chosen to be rich in hits. Some 2.1% of all compounds tested hit in one or more screens of this group.
CendR NRP1 mod: modulators of CendR peptide binding to human neuropilin-1; O14786; AID 602438; inhibition, % at 25 µM; FAM-RPARPAR peptide binding to NRP-1, fluorescence polarization; 360,000 tested, 0.85% active;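 active = inhibition or corrected inhibition above about 18%, plus a signal ratio from 0.5 to 1.5, limit read from the data, passing the limit was not always enough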
eIF4H FP inh: inhibitors of RNA binding by human eIF4H; Q15056; eIF4H fluorescence polarization binding assay; inhibition, % at 35 µM; 290,000 tested, 0.94% active;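 note: calls also rest on retests at 20 µM and on dose response follow-up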
PABP FP inh: blocks human PABP binding to poly(A) RNA | inhibition, % at 35 µM | 290,000 tested, 1% active | fluorescence polarization | P11940;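 note: calls also rest on retests at 20 µM and on dose response follow-up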
MLLE-PAM2 inh: blocks PAM2 peptide binding to the PABP1 MLLE domain; inhibition, % at 20 µM; GST-MLLE / FITC-PAM2 fluorescence polarization; 360,000 tested, 0.36% active; in the data active = inhibition above about 35%, passing the limit was not always enough;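 note: plate controls were DMSO wells with GST-MLLE for no effect and wells lacking GST-MLLE protein for full effect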
* = called active by the depositor; ? = inconclusive; / = no result given; + = active, no number. Unless noted, the rule behind the calls is not given here.

SMILES | CendR NRP1 mod | eIF4H FP inh | PABP FP inh | MLLE-PAM2 inh
Cc1cc2cc(CNC(=O)Cc3cccs3)ccc2n1C | 10 | 40 | 32 | 39*
O=C(c1cccc(S(=O)(=O)N2CCCCC2)c1)N1CCc2ccccc21 | 32* | -6 | 8 | 5
Cn1c(SCC(=O)c2ccc(F)cc2)ncc(C(=O)Nc2ccccc2)c1=O | 27* | / | / | 17
C=C(C)C(=O)Nc1cccc(C2=NOC3(C2)C[C@@H](C(N)=O)N(C(=O)/C=C/C=C/C)C3)c1 (stereo partly drawn) | -38 | 93* | 56* | -2
CC1CC(C)CN(C(=O)CCc2ccccc2)C1 (stereo not drawn) | -2 | + | 97 | 1
C#Cc1ccc([C@@H]2C=C(C(=O)OCC=C)O[C@H](OCC)[C@H]2CCCO)cc1 | -11 | 88* | -1 | 7
Nc1ccc(C#Cc2c(-c3ccsc3)oc3ccc(N4CCOCC4)cc23)cc1 | 26* | / | / | -13
O=S(=O)(NC(CO)Cc1ccccc1)c1ccc(Br)cc1F (stereo not drawn) | 5 | / | / | 5
Cc1cccc(NC(=S)N/N=C/c2cccc([N+](=O)[O-])c2)c1 | 0 | -3 | -12 | 33
Cc1nc(N)nc(Nc2ccc(C#N)cc2)c1Br | 17* | -2 | 8 | 12
COc1ccc2c(c1OC)OCC2C (stereo not drawn) | -4 | / | / | 1
C/C=C(\C)C(=O)NCCN1C2=NC[C@H](C(C)C)N2C[C@@H]1Cc1ccc(OC)cc1 | 0 | 48 | 52* | 11
O=C(N/N=C/c1ccc([N+](=O)[O-])o1)c1cn2ccc3ccccc3c2n1 | -18 | 82* | 69* | -2
CCO[C@H]1OC(C(=O)NCc2ccccc2)=C[C@@H](c2ccc(C(F)(F)F)cc2)[C@@H]1CCCO | 15 | -8 | -5 | 8
CC1Cc2ccccc2N1S(=O)(=O)c1cccc(C(=O)N2CCN(c3ncccn3)CC2)c1 (stereo not drawn) | 35* | 8 | 7 | 2
O=C(CNS(=O)(=O)c1ccc(Br)cc1)OCc1cc(=O)n2cc(Br)ccc2n1 | / | 71 | 0 | /
CC(=O)c1cccc(NC(=O)C(C)OC(=O)c2cccc(-n3cnnn3)c2)c1 (stereo not drawn) | 11 | / | / | 10
O=C(CNC(=O)c1cccc(OC(F)F)c1)OCc1cc(=O)n2cc(Br)ccc2n1 | -4 | 70 | + | -32
Cn1c(CNC(=O)c2ccccc2F)nnc1SCC(=O)c1ccccc1 | 27* | -9 | -1 | 22
CCCc1cc(=O)oc2cc(OCC(=O)NC(Cc3c[nH]c4ccc(O)cc34)C(=O)O)c(Cl)cc12 (stereo not drawn) | 3 | 52* | 20* | -13
O=c1ccc2nc3ccccc3sc-2c1 | 14 | / | / | 29
Cc1n[nH]c(=O)nc1NCc1ccco1 | 25* | -8 | 6 | 9
CCOCC(=O)Nc1nc2ccc(C)cc2s1 | 4 | -3 | 2 | 41*
COc1ccccc1NC(=S)N(Cc1ccc(Cl)cc1)CC1CCC(C(=O)O)CC1 (stereo not drawn) | 28* | -13 | -4 | -2
O=C(O)CCC(=O)N1N=C(c2ccco2)CC1c1cccs1 (stereo not drawn) | -18 | 76* | + | 13
SMILES | CendR NRP1 mod | eIF4H FP inh | PABP FP inh | MLLE-PAM2 inh
O=[N+]([O-])c1cccc(C2Nc3cccc4cccc(c34)N2)c1 | 20 | 44 | 2 | 16
CN(CC(=O)Nc1cccc(F)c1)C(=O)CC1CC2CCC1C2 (stereo not drawn) | 13 | -7 | -2 | -4
CCN(CC(=O)Nc1c(F)cccc1F)C(=O)CSCc1c(C)noc1C | 7 | / | / | -9
CCOC(Cn1ccc(=O)[nH]c1=O)OCC | 26* | -4 | 4 | 12
OC[C@@H]1CN(Cc2ccccc2)C[C@H](n2cnc3c(Nc4ccccc4)ncnc32)O1 | -7 | / | / | -19
Cc1ccc(S(=O)(=O)/N=C2\C=C(Nc3cccc(C(=O)O)c3)C(=O)c3ccccc32)c(C)c1 | 38* | 4 | 24 | 13
Cc1c(C#N)c(NC(=O)CCl)n(Cc2cccs2)c1C | -14 | 74* | + | 6
CC(NC(=O)Cc1ccc(Br)cc1)c1ccccc1 (stereo not drawn) | -4 | -9 | -1 | 12
CN(C(=O)COC(=O)CSc1ccc([N+](=O)[O-])cc1)c1ccccc1 | -11 | / | / | 23
c1cc2c(cc1-n1cnnn1)OCO2 | 4 | -4 | 8 | 7
COc1ccc(/C(C)=N/N=C(\C)c2ccc(OC)cc2OC)c(OC)c1 | -8 | -5 | -2 | 2
CCc1cc2c(SCC(=O)N3CCN(C(=O)c4cccs4)CC3)ncnc2s1 | -15 | / | / | -4
Cc1ccc2nc(/C(C#N)=C/c3ccc(-c4ccccc4C(=O)O)o3)[nH]c2c1 | 69 | ? | ? | -126
CC(C)C1C(C#N)=C(N)Oc2n[nH]c(-c3ccc4ccccc4c3)c21 (stereo not drawn) | 27* | -1 | -3 | 7
Cn1c(SCC(=O)C(C)(C)C)nnc1-c1ccc(F)cc1 | -2 | 3 | 4 | -16
OCc1ccccc1CN1CCCCCC1 | 8 | / | / | 17
CN(c1ccc(O)cc1)c1nc(-c2cccs2)cs1 | -4 | -7 | 0 | 0
O=C(COC(=O)c1cc([N+](=O)[O-])ccc1N1CCOCC1)Nc1ccc(Cl)cn1 | 16 | 5 | 8 | 2
CC(=O)Nc1ccc(CNc2nc(NC(C)C)nc3ccsc23)cc1 | 28* | / | / | 6
O=C(Nc1ccccc1O)c1cc(S(=O)(=O)N2CCOCC2)c(Cl)cc1Cl | 0 | 7 | -3 | 0
CCCC(=O)Nc1nnc(-c2ccco2)s1 | -5 | 24 | 0 | 11
O=C(N/N=C/c1ccc([N+](=O)[O-])o1)c1sc2ccccc2c1Cl | -33 | 72* | 38 | -26
O=S(=O)(Nc1ccc(Br)cc1)N1CCOCC1 | -2 | -11 | -8 | -2
COc1ccc(OCC(=O)Nc2nnc(S(=O)(=O)N3CCCCCC3)s2)cc1 | -4 | 6 | -4 | -10
O=C1NC(c2ccc(Br)cc2)Nc2sc3c(c21)CCC3 (stereo not drawn) | -48 | 103* | 66* | -4
SMILES | CendR NRP1 mod | eIF4H FP inh | PABP FP inh | MLLE-PAM2 inh
C=CCn1c(O)c(N=NC(=O)OCC)c2ccccc21 | 3 | + | 74 | 5
Cc1ccc(C2Nc3cccc4cccc(c34)N2)s1 | 12 | 103 | 24* | 12
Cc1cc(/C=C(\C#N)C(=O)Nc2ccccc2)c(C)n1-c1cccnc1 | -2 | 6 | 87 | 11
CS(=O)(=O)N(CC(=O)N1CCOCC1)c1ccccc1 | 10 | 5 | -7 | 2
Cc1cccc(C)c1-n1nnnc1C1(C)CCC(=O)N1Cc1ccc(F)cc1 (stereo not drawn) | 8 | / | / | /
Cc1ccc(/C=C/C(=O)c2ccccc2)cc1 | -7 | 1 | -6 | -5

Source: PubChem
